RORg inh: qHTS for inhibitors of ROR gamma transcriptional activity; Nuclear receptor ROR-gamma (Mus musculus), P51450; 310,000 tested, 5.4% active; Potency, µM (doses to about 53.6 µM), without a hit: at the top dose activity change, negative = inhibition, usual class: inhibitors; Drosophila S2 Gal4-RORgamma UAS-luciferase reporter, 20 h; note: potency is the fitted concentration of half-maximal effect; nearly all actives have a fitted effect of over 60% in size
Target sequence (P51450 whole entry, looked up, the tested form may be a part): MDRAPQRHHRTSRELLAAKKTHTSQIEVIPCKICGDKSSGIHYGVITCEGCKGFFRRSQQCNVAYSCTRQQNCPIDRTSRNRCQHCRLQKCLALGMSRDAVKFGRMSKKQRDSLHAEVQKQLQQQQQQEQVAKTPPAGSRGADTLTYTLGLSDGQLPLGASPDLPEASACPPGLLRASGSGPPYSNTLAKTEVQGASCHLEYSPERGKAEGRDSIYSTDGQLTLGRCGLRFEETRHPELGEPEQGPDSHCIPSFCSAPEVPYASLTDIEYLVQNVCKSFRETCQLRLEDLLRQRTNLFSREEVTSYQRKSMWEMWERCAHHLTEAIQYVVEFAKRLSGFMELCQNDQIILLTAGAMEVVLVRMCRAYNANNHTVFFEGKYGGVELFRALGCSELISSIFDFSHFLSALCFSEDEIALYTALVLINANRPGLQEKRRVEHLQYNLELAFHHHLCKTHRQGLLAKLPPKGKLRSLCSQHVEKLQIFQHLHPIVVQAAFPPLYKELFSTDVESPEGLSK
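Luciferase reporter read in Schneider cells carrying Gal4-RORγ (mouse) and UAS-Photinus luciferase; cells given compound 1 h before 700 uM copper sulfate induction, then incubated 20 h at ambient temperature.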
TDP1 cell noCPT: qHTS for Inhibitors of human tyrosyl-DNA phosphodiesterase 1 (TDP1): qHTS in cells in absence of CPT; Potency, µM (series often up to 46.2 µM), without a hit: at the highest dose activity change, negative = growth inhibition, usual class: inhibitors; 420,000 tested, 15% active; DT40 Tdp1-/- hTDP1 cells, no CPT, ATP luminescence, 48 h; note: potency is the fitted concentration of half-maximal effect; nearly all actives have a fitted effect of over 55% in size
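Chicken DT40 Tdp1-/- cells complemented with human TDP1, screened without camptothecin (DMSO vehicle only), 400 cells/well. Compounds pin-transferred, cells incubated at 37 °C for at least 48 hr. Growth read as ATP-dependent luminescence (CellTiter-Glo, 30 min at RT).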
VP16 counter: VP16 counterscreen qHTS for inhibitors of ROR gamma transcriptional activity; Drosophila S2 Gal4-VP16 UAS-luciferase, luminescence, 20 h; Potency, µM (highest dose often 53.6 µM), for the others: at the highest dose activity, negative = inhibition, actives largely listed as inhibitors; 310,000 tested, 3.5% active;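 note: Gal4-VP16 expression switched on by copper sulfate through the metallothionein promoter; potency is the fitted concentration of half-maximal effect; nearly all actives have a fitted effect of over 50% in size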
ELG1 repair inh: qHTS screen for small molecules that inhibit ELG1-dependent DNA repair in human embryonic kidney (HEK293T) cells expressing luciferase-tagged ELG1; HEK293T ELG1-luciferase reporter, luminescence, 16 h; DNA damage induced by 5-fluorouridine; Potency, µM (top dose mostly 46.1 µM), inactives show at the top dose activity change, negative = inhibition, most hits filed as inhibitors; AID 504467, 2011; 330,000 tested, 2.3% active; note: potency is the fitted concentration of half-maximal effect; nearly all actives have a fitted effect of over 55% in size
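HEK293T cells expressing luciferase-tagged ELG1 (2,000/well) received 5-Fluorouridine plus compound or DMSO for 16 hr at 37 °C. Luciferase was read by ONE-Glo luminescence after 30 min at room temperature.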
IL-1B inflam inh: qHTS for Inhibitors of Inflammasome Signaling: IL-1-beta AlphaLISA Primary Screen. activity change, % at 57.5 µM. 360,000 tested, 4.7% active. THP-1 LPS/ATP IL-1B secretion, AlphaLISA, 16 h; stronger effect = lower value; in the data active = activity change below about -50%; inconclusive = mostly about -30% to -49%
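THP-1 cells pretreated 1 hr with compounds (up to 57.5 uM final), then stimulated with LPS (250 ng/mL final) plus ATP (1.25 mM final); secreted IL-1B measured by AlphaLISA after 16 hr, decreased signal indicating inhibition.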
TDP1 cell CPT: qHTS for Inhibitors of human tyrosyl-DNA phosphodiesterase 1 (TDP1): qHTS in cells in presence of CPT. chicken DT40 Tdp1-/-;hTDP1 cells + 20 nM CPT, ATP luminescence, 48 h. Potency, µM (titrated, usually from 46.2 µM), without a hit: at the highest dose activity change, negative = growth inhibition, hits mostly inhibitors. 420,000 tested, 12% active. AID 686979, 2013; note: potency is the fitted concentration of half-maximal effect; nearly all actives have a fitted effect of over 55% in size
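Chicken DT40 Tdp1-/- cells stably complemented with human TDP1 were seeded at 400 cells/well in medium containing 20 nM camptothecin, exposed to pin-transferred compounds, and grown at 37 °C for at least 48 hr. Viability was read as ATP luminescence.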
* marks the source's active call; other numbers are inactive results; i = inactive; ? = inconclusive; · = no result given; [ ] = remark or other dose. Only some compounds are listed: those with a hit (about 21% of all), similar ones and a draw of the others. Unless noted, calls come from the whole dose curve; as a rule, active = well fitted curve in the direction sought with a large enough effect; inconclusive = small, poorly fitted or top-dose-only effect, or another doubt; inactive = no such curve, though single readings can be large; an effect the other way counts as inactive or inconclusive. % is set by controls: 0 for no effect and ±100 for the full control effect.

SMILES	RORg inh	TDP1 cell noCPT	VP16 counter	ELG1 repair inh	IL-1B inflam inh	TDP1 cell CPT
COc1cc(CNc2ccc(O)cc2)cc(Br)c1OCc1ccccc1	?	?	?	?	-8	?
CC1(c2nnc(-c3ccncc3)o2)CC(c2ccc(Cl)cc2)=NO1 (centres undefined)	·	21µM*	·	·	-10	21µM*
O=C(COc1ccc([N+](=O)[O-])cc1)Nc1nc(-c2ccccn2)cs1	·	5.8µM*	·	0%	67	4.6µM*
CCC/C=C(\CCC)C(NC(=O)C(C)(C)C)c1ccc(C(=O)OC)cc1 (centres undefined)	17%	·	-9%	·	·	·
COc1cccc2nc(-c3cccs3)nc(NN3C(=O)C=C(C)C3=O)c12	6.3µM*	·	5µM*	·	·	·
COc1ccc(Cl)cc1NC(=O)C/C(C)=N/NC(=O)COc1ccc(C)cc1	11µM*	-12%	-2%	4%	-17	-27%
CCCn1c(SCC(=O)C(C)(C)C)nc2ccccc21	11µM*	-1%	?	-5%	31	19%
O=C(NC1CC1)c1ccccc1	·	-2%	·	·	8	-10%
COc1ccccc1C(=O)NNC(=O)c1cc2ccccc2cc1O	·	18µM*	·	·	79	13µM*
Oc1ccc(Cn2ccnc2)c2cccnc12	?	?	?	-21%	161	13%
CC(=O)c1sc(NC(=O)CCN2C(=O)c3ccccc3C2=O)nc1C	29%	7%	0%	9%	9	3%
Cc1nc2ccc([N+](=O)[O-])cc2c(=O)n1Cc1ccc(F)cc1	?	?	6%	-7%	-2	?
Cc1c(Cl)cccc1NC(=O)CNS(=O)(=O)c1cccs1	·	-3%	·	·	·	-4%
O=C(CS(=O)(=O)c1cccc2nsnc12)N1CCN(c2ccc(F)cc2)CC1	·	?	·	·	·	-28%
CC1CCn2c(nc3cc(C(=O)NCc4ccc(OC(C)C)cc4)ccc32)C1 (centres undefined)	·	23µM*	·	·	·	?
COc1ccc(NC(=O)N2CCC3(CC2)CCN(C(=O)c2cccn2C)CC3)cc1	2%	?	0%	·	·	-19%
COc1ccc(Cc2c(-c3ccc(OC)c(OC)c3)nc3c(C)cc(Br)cn23)c(C)c1	·	1.5µM*	·	·	-15	1.2µM*
CC(C)(C)c1ccc(-c2nnc3sc(-c4ccncc4)nn23)cc1	-13%[0.365 µM]	?	·	?	-6	13µM*
Cc1ccc(O)c(NC(=S)NC(=O)/C=C/c2ccco2)c1	7.9µM*	6.5µM*	?	?	-7	7.3µM*
CCOc1ccc(-c2cc(C(=O)N3CCCC3)c3ccccc3n2)cc1	-4%	23µM*	17%	?	1	?
COc1ccc(NC(=O)C2CCC(CNS(=O)(=O)c3ccc(Br)s3)CC2)c(OC)c1 (centres undefined)	·	?	·	·	·	18µM*
COc1ccc(NC(=O)CSc2ccc(-c3sc(C)nc3C)nn2)cc1	-8%	?	2%	-27%	i	-24%
Cc1ccc(S(=O)(=O)N2CCN(C(=O)c3cc(C4CC4)nc4c3cnn4C(C)C)CC2)cc1	·	4.1µM*	·	?	?	?
COc1ccc(CNC(=O)Cn2c(=O)nc(-c3ccccc3F)c3cc(Cl)ccc32)cc1OC	·	0%	·	·	·	-9%
O=C(Oc1ccccc1)N1CCC2(CC1)CN(c1ccccc1)C2	41%	?	-17%	·	·	?
SMILES	RORg inh	TDP1 cell noCPT	VP16 counter	ELG1 repair inh	IL-1B inflam inh	TDP1 cell CPT
COc1ccccc1C(=O)Nc1ccnn1C1CCN(C/C=C/c2ccc(F)cc2)CC1	-1%	?	7%	-6%	-23	?
Cc1cc(C)cc(OCC(=O)Nc2c(C)ccc3nsnc23)c1	·	-25%	·	·	·	?
COc1ccccc1-n1c(SCC(=O)Nc2ccccc2F)nc2[nH]ncc2c1=O	40%	-22%	8%	?	-9	13µM*
Cc1ccc(C)c(NC(=O)CSc2nnc(CNC(=O)c3ccccc3)n2-c2ccccc2)c1	·	-22%	·	·	·	10%
COc1ccc(NC(=O)NCCn2nnc3cc(S(=O)(=O)N(C)C)ccc32)cc1	·	22%	·	·	·	10%
O=C(Nc1cc(C(F)(F)F)cc(C(F)(F)F)c1)O[C@@H]1c2ccccc2[C@@H]2Cc3csc[n+]3[C@H]12	·	-12%	·	·	-29	5%
C[N+]1(CC(=O)OCCCC2CCCCC2)CCCC1	-5%	21µM*	0%	4%	26	-28%
Cc1nc(NC(=O)c2ccccc2)sc1-c1csc(Nc2cccc(Cl)c2)n1	?	·	-20%	?	·	·
COCCCNC(=O)c1cccc2c(-c3ccc(OC)cc3C)coc12	·	?	·	·	-6	18µM*
Cc1ccc(-c2nc(Cn3c(SCc4ccc(F)cc4)nc4cccnc43)c(C)o2)cc1	·	0.82µM*	·	·	·	0.73µM*
Cc1ccc(CN2CC(N3CCCCC3)CS2(=O)=O)cc1 (centres undefined)	·	-16%	·	·	58	-23%
Cc1c(C#N)c2n(c1C)CCCC(=O)N2	·	5%	·	·	0	-22%
O=C(O)/C=C/C(=O)Nc1ccc(N2CCOCC2)nc1N1CCOCC1	?	23µM*	?	14%	-7	21µM*
O=S(=O)(c1ccc(F)cc1)N1CCN(c2nc(-c3ccccc3)nc3ccccc23)CC1	·	13µM*	·	·	·	?

Bioassay records from PubChem.
